# Data as given in PubChem BioAssay (NCATS).
# Records with an inconclusive call do not appear. A call without a number means that no potency is given here. Calls of active or inactive are those of the source. Calls follow the shape of the dose curve; as a rule, active = well fitted curve in the direction sought with a large enough effect; inconclusive = small, poorly fitted or top-dose-only effect, or another doubt; inactive = no such curve, though single readings can be large; an effect the other way counts as inactive or inconclusive.
# What was measured:
# [1] = qHTS to identify inhibitors of the type 1 interferon - major histocompatibility complex class I in skeletal muscle: primary screen against the NCATS Mechanism Interrogation Plate v5.0 (MIPE) Libary (AID 1347411); also: nearly all actives have a fitted effect of over 65% in size; also: potency is read from the fitted curve at half-maximal effect
# How it was run: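 Immortalized human C25cl48 myoblasts with HiBit knocked into endogenous HLA-B*08:01 were stimulated with 4.0 ng/ml IFN-beta and exposed to compounds (11-point 1:3 titration, top 46 uM final) for 24 hrs at 37 C; HiBiT lytic luminescence measured.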
# [2] = DH5-alpha competent E. coli microbial cell viability qHTS against the NCATS CANVASS Library (AID 1347377)
# How it was run: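 DH5-alpha E. coli suspension (0.9 OD culture diluted to 0.2 OD) exposed to compounds in an 11-point series, overnight at 37C, 5% CO2. Viability read as ATP by BacTiter-Glo luminescence after 20 min at room temperature.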
# [3] = qHTS for H2AX Agonists against the NCATS CANVASS Library (AID 1347378)
# How it was run: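 Phospho-H2AX (S139) in CHO-K1 lysates measured by HTRF, reported as 665/615 nm emission ratio after 24 hr antibody incubation at room temperature. Cells were first treated with a compound series for 3 hr at 37C (0.76% DMSO final).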
# [4] = qHTS for Inflammasome Signaling Inhibitors: IL-1-beta AlphaLISA screen against the NCATS CANVASS Library (AID 1347379); settings: outcome: dose series up to 57.5 µM;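 also: human THP-1 cells primed with LPS then triggered with ATP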
# How it was run: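 Human THP-1 cells were pretreated 1 hr at 37 °C with compounds (up to 57.5 uM final), then stimulated with LPS (250 ng/mL final) and ATP (1.25 mM final). Secreted IL-1B was read by AlphaLISA after 16 hr.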
# [5] = qHTS for Antimalaria activity screened against the NCATS CANVASS Library (AID 1347380);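 also: Plasmodium falciparum strain Dd2 asexual parasites grown in red blood cells; series mostly up to about 29 µM; nearly all actives have a fitted effect of over 40% in size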
# How it was run: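 P. falciparum Dd2-infected RBCs (2.5% hematocrit final, 0.3% parasitemia) in Albumax II RPMI were exposed to compounds in an 11-point qHTS series for 72 h at 37C under 5% O2/5% CO2, then lysed with SYBR Green.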
# [6] = Inflammasome Signaling qHTS Counterscreen: IL-1-beta AlphaLISA counterscreen against the NCATS CANVASS Library (AID 1347381);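 also: cell-free check with purified IL-1β in medium and no THP-1 cells; series mostly up to about 57 µM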
# How it was run: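 To flag interference with the AlphaLISA read-out, a known amount of purified IL-1-beta (4 pg) replaced cell supernatant. Detection used anti-IL-1-beta acceptor beads, biotinylated antibody and streptavidin donor beads at room temperature.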
# [7] = Cytotoxicity qHTS for assessment of Hepg2 cells membrane integrity screened against the NCATS CANVASS Library (AID 1347387)
# How it was run: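 HepG2 cells (2000/well) attached overnight at 37C, then received compounds in an 11-point series at 0.59 nM - 46 uM final for 5 hr. LDH release was detected fluorometrically (ex 560/em 590 nm) with CytoTox-ONE reagent after 10 min at room temperature.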
# [8] = qHTS for Activators of p53 Stress Response Pathway screened against the NCATS CANVASS Library (AID 1347388)
# How it was run: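 p53RE-bla HCT-116 cells (4000/well) were pre-incubated for 5 h, then treated with compound (11 points) for 16 h at 37C. After 2 h with CCF4, the 460/530 nm ratio gave reporter activation; CellTiter-Glo measured viability.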
# [9] = Secretion counterscreen for inhibitors of the SERCaMP assay screened against the NCATS CANVASS Library (AID 1347390);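 also: light from luciferase secreted into medium read as a measure of general secretion; series mostly up to about 77 µM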
# How it was run: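 Counterscreen for secretory-pathway interference: after 4 h attachment, SH-SY5Y-GLuc cells were exposed 20 hours to compounds (final 0.001 - 77 uM), then coelenterazine added and GLuc luminescence recorded; Brefeldin A served as control.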
# [10] = qHTS for activators of Nrf2/ARE signaling pathway screened against the NCATS CANVASS Library (AID 1347391); also: nearly all actives have a fitted effect of over 60% in size
# How it was run: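 ARE-bla HepG2 beta-lactamase reporter cells, 2000 cells/well, were preincubated 5 h, then exposed to compounds (11-point series) for 16 h at 37C. CCF4 fluorescence (ex 405, em 460/530 nm) after 2 h at room temperature.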
# [11] = qHTS for activators of dead-cell proteases activity screened against the NCATS CANVASS Library (AID 1347392);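 also: luminescence from protease leaking out of membrane-damaged cells cleaving impermeant substrate; rising signal means more cytotoxicity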
# How it was run: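 HepG2 cells, 2000/well, attached 18 h at 37C, then exposed to compounds (11-point qHTS) for 5 h. Dead-cell protease release read as luminescence from cell-impermeant AAF-aminoluciferin substrate after 15 min at room temperature.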
# [12] = qHTS for inhibitors of ER calcium dysfunction: SERCaMP assay screened against the NCATS CANVASS Library (AID 1347393);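 also: series mostly up to about 77 µM; lower secreted reporter signal means inhibitor of ER calcium depletion; nearly all actives have a fitted effect of over 40% in size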
# How it was run: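 SH-SY5Y GLuc-SERCaMP, 1000 cells/well, 4 h attach; cpd 16 h, 37C/5% CO2; thapsigargin (added as 6x 600 nM) 4 h; coelenterazine; luminescence. Reduced reporter release = ER Ca stabilization.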
# [13] = Vero-766 cells viability qHTS against the NCATS CANVASS Library: Counterscreen for Zika virus inhibition assay (AID 1347394); also: series mostly up to about 46 µM; nearly all actives have a fitted effect of over 60% in size
# How it was run: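 CellTiter Glo luminescence measured cytotoxicity after 72 h at 37C in uninfected Vero 766 cells, plated at 1000 cells/well. Compounds were applied in an 11-point series. Wells without cells defined 100% inhibition.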
# [14] = qHTS for inhibitors of Wild type Zika virus screened against the NCATS CANVASS Library (AID 1347396);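 also: ATP luminescence of surviving cells so rescue from viral cell killing; series mostly up to about 46 µM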
# How it was run: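 Vero 766 cells, 1000/well, o/n attach; cpds pin-transferred (11-pt qHTS); WT Zika added; 72 h, 37C, 5% CO2; CellTiter Glo lumi. Uninfected + vehicle = 100% inhibition.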
# [15] = Viability qHTS for inhibitors of the SERCaMP assay screened against the NCATS CANVASS Library (AID 1347400); also: series mostly up to about 92 µM; nearly all actives have a fitted effect of over 70% in size
# How it was run: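 SH-SY5Y-GLuc SERCaMP MJH297-derived cells (1000 cells/well) were pre-incubated 4 h at 37C, then exposed to compounds for 48 h. Viability was read as CellTiter-Glo luminescence; bortezomib served as positive control.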
# [16] = Redox Reaction Profiling qHTS: Assay Interference Panel against the NCATS CANVASS Library (AID 1347401)
# How it was run: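 Compounds in 11-point series incubated with 5 uM resazurin and 200 uM DTT in 50 mM HEPES pH 7.3, 50 mM NaCl. Resorufin fluorescence (Ex 525/Em 598) read before and after 15 min in the dark.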
# [17] = qHTS to identify inhibitors of the type 1 interferon - major histocompatibility complex class I in skeletal muscle: primary screen against the NCATS LOPAC collection (AID 1347405);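 also: lytic HiBiT luminescence reporting HLA-B protein level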
# How it was run: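 Immortalized human C25cl48 myoblasts with HiBiT knocked into endogenous HLA-B*08:01 were stimulated with 4.0 ng/ml IFN-beta and given compounds in a 7-point, 1:4.3 titration from 46 uM final; after 24 hrs, lytic HiBiT luminescence was read.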
# [18] = qHTS to identify inhibitors of the type 1 interferon - major histocompatibility complex class I in skeletal muscle: primary screen against the NCATS Pharmaceutical Collection (AID 1347407);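 also: luminescence of HiBiT knocked into endogenous HLA-B as interferon-induced MHC class I level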
# How it was run: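 Compounds […] were added to CRISPR-engineered HLA-B-HiBiT C25cl48 human myoblasts with 4.0 ng/ml IFN-beta. After 24 hrs at 37 C, cells were lysed and HiBiT luminescence measured.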
# [19] = qHTS for inhibitors of adenylyl cyclases using a fission yeast platform: a pilot screen against the NCATS LOPAC library (AID 1347410)
# How it was run: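 GFP from fbp1-GFP reporter, read by Acumen laser cytometry, indicates AC inhibition in fission yeast expressing AC9, GNAS and PDE4D2. Cells grown 18 h in the dark at 30C with compounds, final up to 57 uM.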
smiles,measurement,setting,value
NS(=O)(=O)NCCNc1nonc1C(=Nc1ccc(F)c(Br)c1)NO,Potency,[1],inactive
Cc1nnc(C(C)C)n1C1CC2CCC(C1)N2CCC(NC(=O)C1CCC(F)(F)CC1)c1ccccc1 (stereo not drawn),Potency,[1],inactive
CC1=C2C(=O)O[C@@H](c3ccoc3)[C@]2(C)CCC1,outcome,[2],inactive
same,outcome,[3],inactive
same,outcome,[4],inactive
same,outcome,[5],inactive
same,outcome,[6],inactive
same,outcome,[7],inactive
same,outcome,[8],inactive
same,outcome,[9],inactive
same,outcome,[10],inactive
same,outcome,[11],inactive
same,outcome,[12],inactive
same,outcome,[13],inactive
same,outcome,[14],inactive
same,outcome,[15],inactive
same,outcome,[16],inactive
CN1CC[C@@H](NC(=O)Nc2ccc(C#N)cc2)C[C@@H]1c1nc2ccccc2[nH]1,Potency,[1],inactive
COc1cc2c(cc1O)CCN[C@]21CS[C@@H]2c3c(OC(C)=O)c(C)c4c(c3[C@H](COC1=O)N1[C@@H]2[C@H]2c3c(cc(C)c(OC)c3O)C[C@@H]([C@@H]1O)N2C)OCO4,Potency,[1],84.8 nM (active)
CC(=O)c1cnc2ccc(-c3cc(Cl)c(O)c(Cl)c3)nc2c1NC1CCC(CN(C)C)CC1 (stereo not drawn),Potency,[1],151 nM (active)
CN1C(=O)N[C@@H](Cc2c[nH]c3c(Cl)cccc23)C1=O,Potency,[1],inactive
C=C1CC[C@@H]2[C@](C)(CO)[C@H](O)CC[C@@]2(C)[C@@H]1C/C=C1/C(=O)OC[C@H]1O,Potency,[1],11700 nM (active)
CN1Cc2c(N)cccc2C(c2ccccc2)C1 (stereo not drawn),outcome,[17],inactive
same,outcome,[18],inactive
same,outcome,[19],inactive
O=C(O)c1cnn(-c2nc3cc(OC(F)(F)F)c(Cl)cc3[nH]2)c1,Potency,[1],inactive
CC(C)(O)CNc1nc(Nc2ccnc(C(F)(F)F)c2)nc(-c2cccc(C(F)(F)F)n2)n1,Potency,[1],inactive
CC(=O)OC(C)OC(=O)C(C)c1ccc(-c2ccccc2)c(F)c1 (stereo not drawn),outcome,[18],inactive
